Assay outcomes as filed in PubChem.
M1 ag: human M1 muscarinic receptor agonists, primary screen, Fluo-8 calcium fluorescence, CHO-K1 cells, HTS | Muscarinic acetylcholine receptor M1 (Homo sapiens), P11229 | CHO-K1 hM1, agonist mode; 0% DMSO, 100% acetylcholine EC100 | activation, % at 3 µM | 360,000 compounds, 0.33% hits;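 active means activation above the run's mean compound activation plus 3 SD, cut at about 16% in these data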;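 further: peak over basal fluorescence ratio within a 140 s kinetic read after compound addition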
Target sequence (P11229 whole entry, looked up): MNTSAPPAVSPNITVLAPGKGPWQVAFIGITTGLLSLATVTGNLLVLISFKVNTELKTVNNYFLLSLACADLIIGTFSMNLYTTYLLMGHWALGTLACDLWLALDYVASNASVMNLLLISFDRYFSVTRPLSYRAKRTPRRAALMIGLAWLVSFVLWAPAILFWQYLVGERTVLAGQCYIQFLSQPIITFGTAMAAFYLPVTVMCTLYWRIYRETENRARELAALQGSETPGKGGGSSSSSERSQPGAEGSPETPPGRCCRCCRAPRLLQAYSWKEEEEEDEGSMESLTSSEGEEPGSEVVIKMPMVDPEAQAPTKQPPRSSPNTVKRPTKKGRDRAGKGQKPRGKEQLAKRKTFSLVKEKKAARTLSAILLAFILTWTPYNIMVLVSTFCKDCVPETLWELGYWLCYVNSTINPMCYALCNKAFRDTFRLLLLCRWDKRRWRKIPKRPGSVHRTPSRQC
CHO-K1 Ca ag: counter-screen for M1 agonists: effect in parental CHO-K1 cells; Fluo-8 calcium fluorescence; scaled to maximal ATP response, vehicle zero; activation, % at 3 µM; 360,000 compounds, 0.48% hits; AID 602248, 2012; in the data active means activation above about 15%;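 further: untransfected CHO-K1 host cells lacking M1 receptor as counterscreen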
CHO-K1 Ca PAM: nonselective calcium activators in parental CHO-K1 cells, primary screen, counter-screen for M1 PAM project, cell-based, Fluo-8 calcium fluorescence, full deck, 1536-well | ATP EC20; 0% at ATP EC20, 100% at ATP max | activation, % at 3 µM | 360,000 compounds, 0.02% hits | AID 602247, 2012;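 active means activation above the run cutoff, the mean activation of all test compounds plus 3 SD, cut at about 40% in these data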;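 further: peak over basal fluorescence ratio in a 140 s read after ATP addition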
CHO-K1 Ca antag: counter-screen for M1 antagonists: effect in parental CHO-K1 cells | ATP-induced calcium, Fluo-8 fluorescence | inhibition, % at 3 µM | 360,000 compounds, 0.6% hits;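 active means inhibition above a per-plate cutoff, the plate's mean sample inhibition plus 3 SD, cut at about 24% in these data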;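 further: 0% = DMSO plus EC80 ATP and 100% = DMSO alone without ATP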
CHRM1 PAM: human M1 muscarinic receptor positive allosteric modulators, primary screen, CHO-K1 cells, Fluo-8 calcium fluorescence, 1536-well; Muscarinic acetylcholine receptor M1 (Homo sapiens), P11229; CHO-K1 hM1, ACh EC20; 0% = ACh EC20, 100% = maximal ACh; activation, % at 3 µM; 360,000 compounds, 0.088% hits; in the data active means activation above about 19%, passing the limit was not always enough
CHRM1 antagonist: human M1 muscarinic receptor antagonists, primary screen, CHO-K1 cells, Fluo-8 calcium fluorescence, 1536-well; CHO-K1 hM1, ACh EC80 antagonist; inhibition, % at 3 µM; 360,000 compounds, 1.3% hits; AID 588852, 2011;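 active means percent inhibition above its own plate's cutoff, namely the mean of that plate's compound wells plus 3 SD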;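 further: peak over basal fluorescence ratio during 140 s after agonist addition; 0% = ACh EC80 plus DMSO and 100% = DMSO alone without agonist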
Active calls of the source: *. Most compounds without a hit are left out; they make up all but 2.3% or so of the library.

SMILES	M1 ag	CHO-K1 Ca ag	CHO-K1 Ca PAM	CHO-K1 Ca antag	CHRM1 PAM	CHRM1 antagonist
CCc1nc2ccc(C(=O)Nc3cc(-c4ccccc4)ccc3OC)cn2c1N(C)CCC(C)C	-2.0	36.8*	10.7	-12.9	8.5	-20.1
Cc1ccc(C)c(OCc2cc(C(=O)NC3CCN(Cc4ccccc4)CC3)no2)c1	2.6	14.7	-7.3	4.1	-15.2	31.6*
CC1(c2ccc3c(c2)OCCO3)NC(=O)N(CC(=O)Nc2c(F)cccc2F)C1=O (centres undefined)	2.8	1.2	-14.0	-10.2	7.9	-5.6
C[C@@H]1CN([C@@H](C)CO)C(=O)c2cc(Br)cnc2O[C@H]1CN(C)C(=O)CN1CCOCC1	-2.3	0.4	13.0	-9.2	-1.5	-10.4
Nc1nc(N)c2c(ccc3c2ccn3Cc2cccc([N+](=O)[O-])c2)n1	-13.1	0.8	16.1	1.5	-30.7	42.7*
CCOC(=O)C1(C)CCCCN1C(=O)c1ccc(N(C)C)cc1 (centres undefined)	0.3	-0.1	-2.5	17.6	10.4	-12.6
COc1ccc(CCNC(=O)COc2ccc(S(=O)(=O)NC3CCCCC3)cc2Cl)cc1	-0.5	9.2	7.2	-9.4	-11.0	18.7
Cc1cc(NC(=O)CSCC(=O)Nc2nc3ccccc3s2)no1	-2.8	0.8	-19.2	5.8	-5.7	10.8
CN1CCN(S(=O)(=O)c2cccc(C(=O)NCCC3=CCCCC3)c2)CC1	-5.6	0.5	5.4	9.5	12.7	-11.6
COc1cccc(NC(=O)COC(=O)C2CC3CCCC(C2)C3=O)c1 (centres undefined)	-1.6	0.6	9.5	2.3	1.6	-3.2
CCOC(=O)c1ccc2nc(NC(=O)C(C)C)sc2c1	-0.9	0.0	14.8	2.2	-7.6	12.3
CCC(C)NC(=O)c1c(N)n(/N=C/c2ccccn2)c2nc3ccccc3nc12 (centres undefined)	-5.2	-0.2	-5.6	16.7	1.8	9.1
CC[C@@H](C)[C@@H]1CN([C@@H](CN2CCC[C@H]2CN2C(N)=NC[C@H]2CC(C)C)C(C)C)C(=N)N1CCc1ccc(Cl)c(Cl)c1	-11.4	-0.1	14.1	-0.6	-27.0	32.1
COc1ccc(CCNS(=O)(=O)c2ccc3c(c2)CCN3C(=O)CCC(=O)O)cc1OC	-5.1	18.6*	11.7	4.7	6.8	-1.6
CCn1c(C)nc2c(C)[n+](CC(=O)c3ccc(Br)cc3)ccc21	-9.2	-0.3	-16.6	23.8*	-16.5	21.6
O=C(CNc1cccc(S(=O)(=O)N2CCCC2)c1)Nc1cccc(Br)c1	3.2	18.8*	-15.6	4.5	-4.6	8.0
COc1cc(C2N(C)C(=O)c3ccccc3N2C)ccc1O (centres undefined)	-4.5	16.8*	6.2	-0.1	0.1	5.4
COc1ccc(NC(=O)Nc2ccc(F)c(Cl)c2)cc1	-1.6	14.5	2.2	17.8	-10.6	10.3
COc1ccccc1NC(=O)N1CCc2[nH]c3ccc(Cl)cc3c2C1	21.9*	0.3	13.3	-6.6	-1.4	-3.6
CCOc1cc2[nH]c(=O)n(Cc3ccccc3)c(=O)c2cc1OCC	-3.6	-0.3	-7.6	26.3*	-0.8	8.5
CC1CC(C)CN(CCOCCSc2ccc(Cl)cc2)C1 (centres undefined)	-3.8	2.7	6.7	-2.5	-21.5	34.9*
Cc1ccc(/C=C(\NC(=O)c2ccccc2)C(=O)NCCN2CCOCC2)o1	-3.0	-0.7	-13.4	24.4*	2.4	-11.7
CCN1CCN(c2ncc(C(=O)Nc3cc(Cl)c(OC)cc3OC)c3ccccc23)CC1	-11.9	0.7	23.7	-15.1	-26.1	33.7*
COC(=O)c1ccc(CSc2nc3ccccc3c(=O)n2CC(C)C)o1	-4.5	0.0	-6.7	5.4	-10.2	18.4
Nc1nc2ccccc2n1S(=O)(=O)c1ccc(Cl)cc1	-11.4	0.1	-4.1	3.0	-33.7	78.7*
O=S(=O)(Nc1ccc(Cl)cn1)c1ccc(F)cc1	-1.4	0.1	6.4	1.5	5.4	-4.0
COc1cccc(Nc2nc(C(N)Cc3ccc(F)cc3)cs2)n1 (centres undefined)	12.3	15.2*	21.0	-0.8	7.2	-0.1
N#CCC(=O)Nc1ccc(C(=O)NCCc2c[nH]c3ccccc23)cc1	-4.9	0.1	-0.1	-26.3	1.0	-0.8
